High-throughput results from PubChem BioAssay.
Only some compounds are listed: those with a hit (about 10% of all), similar ones and a draw of the others.
JMJD2A Tudor: JMJD2A Tudor domain (human) inhibition; O75164; AlphaScreen JMJD2A-Tudor / H3K4me3 peptide binding; hit rate 4.4% among 390,000; Potency, µM (doses to about 114 µM), inactives show at the highest dose activity change, negative = inhibition, usual class: inhibitors; further: potency means the concentration at half of the fitted maximal effect; on the % scale 0 is the no-effect control and ±100 the full control effect; nearly all actives have a fitted effect of over 50% in size
Target sequence (O75164 whole entry, looked up, the tested form may be a part): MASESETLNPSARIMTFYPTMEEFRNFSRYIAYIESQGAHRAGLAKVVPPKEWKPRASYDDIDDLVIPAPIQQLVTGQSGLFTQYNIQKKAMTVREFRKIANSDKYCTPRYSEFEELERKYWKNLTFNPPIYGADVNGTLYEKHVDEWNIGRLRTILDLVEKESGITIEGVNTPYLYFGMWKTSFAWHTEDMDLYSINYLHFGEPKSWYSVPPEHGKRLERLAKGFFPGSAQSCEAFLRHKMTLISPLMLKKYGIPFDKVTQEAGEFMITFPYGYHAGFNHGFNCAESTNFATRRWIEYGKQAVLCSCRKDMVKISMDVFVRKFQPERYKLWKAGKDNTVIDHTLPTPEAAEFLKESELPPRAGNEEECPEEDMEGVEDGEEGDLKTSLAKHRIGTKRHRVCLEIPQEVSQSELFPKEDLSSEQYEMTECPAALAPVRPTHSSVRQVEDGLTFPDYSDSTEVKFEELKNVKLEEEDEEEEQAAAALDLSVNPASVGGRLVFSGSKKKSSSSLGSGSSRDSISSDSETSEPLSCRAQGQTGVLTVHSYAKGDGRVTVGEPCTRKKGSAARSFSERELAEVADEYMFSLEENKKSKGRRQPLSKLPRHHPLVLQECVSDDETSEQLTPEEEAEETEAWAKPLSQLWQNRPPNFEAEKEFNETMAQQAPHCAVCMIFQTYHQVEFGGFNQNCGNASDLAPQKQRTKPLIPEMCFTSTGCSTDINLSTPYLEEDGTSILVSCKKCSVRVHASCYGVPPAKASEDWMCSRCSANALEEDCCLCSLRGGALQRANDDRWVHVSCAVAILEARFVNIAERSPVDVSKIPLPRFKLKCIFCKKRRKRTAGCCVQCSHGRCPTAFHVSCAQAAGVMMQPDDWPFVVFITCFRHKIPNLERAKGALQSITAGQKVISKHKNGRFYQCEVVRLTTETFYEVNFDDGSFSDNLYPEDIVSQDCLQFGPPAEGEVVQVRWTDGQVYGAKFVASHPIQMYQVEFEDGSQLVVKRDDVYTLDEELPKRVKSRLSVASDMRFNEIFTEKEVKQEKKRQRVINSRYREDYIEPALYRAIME
Six1-Eya2 inh: Six1/Eya2 interaction inhibition; Q15475+O00167; AlphaScreen GST-Six1/His-Eya2 binding, biochemical; hits give low values; activity change, % (concentration not given with the values); hit rate 0.56% among 360,000; AID 651725; in the data active means activity change below about -65%; inconclusive means mostly about -30% to -63%; further: on the % scale 0 is the no-effect control and ±100 the full control effect
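GST-Six1 + His-Eya2 (5X stock: 250/500 nM); Tris pH 8.0, 300 mM NaCl, 0.05% BSA, 0.02% Tween 20; GSH donor/Ni acceptor beads; 1 h 37 °C dark; AlphaScreen readout.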
CtBP-E1A inh: blocks the CtBP interaction with E1A. hit rate 0.49% among 340,000. AlphaScreen GST-E1A/His-CtBP binding, 1536-well; hits give low values. activity change, % (test concentration not listed); in the data active means activity change below about -65%; inconclusive means mostly about -30% to -63%; further: on the % scale 0 is the no-effect control and ±100 the full control effect
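GST-E1A and His-tagged CtBP (125 nM each as 5X stock) were preincubated with pin-transferred compound for 2 h at 37 °C in the dark, then glutathione donor and nickel acceptor beads were added for 1 h before AlphaScreen reading.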
BAZ2B block: inhibitors of human BAZ2B bromodomain. AlphaScreen BAZ2B-H3K14Ac peptide displacement. Potency, µM (series often up to 114 µM), inactives show at the highest dose activity change, negative = inhibition, hits mostly inhibitors. AID 504333. hit rate 4.4% among 360,000; further: potency means the concentration at half of the fitted maximal effect; on the % scale 0 is the no-effect control and ±100 the full control effect; nearly all actives have a fitted effect of over 60% in size
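Complex of BAZ2B and biotin-H3K14Ac (50 nM apiece) forms over 30 min at RT, then faces library compounds up to 110 uM for another 30 min; AlphaScreen beads added, 20 min dark incubation, luminescence read.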
HP1b chromo inh: blocks HP1-beta chromodomain binding to methylated histone tails | AID 540317 | P83916 | Potency, µM (highest dose often 114 µM), without a hit: top-dose activity change, negative = inhibition, hits mostly inhibitors | hit rate 0.56% among 390,000 | AlphaScreen HP1-beta / biotin-H3K9me3 peptide binding; further: potency means the concentration at half of the fitted maximal effect; nearly all actives have a fitted effect of over 70% in size
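Compound inhibition of the preformed complex between 50 nM HP1-beta and 50 nM biotinylated H3K9me3 peptide was read by AlphaScreen. Buffer was PBS pH 7.4 with 0.01% Tween-20. Incubations ran 30 min at room temperature, with 10 ug/mL donor/acceptor beads.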
G9a block: blocks human histone lysine methyltransferase G9a. Q96KQ7. G9a H3K9 monomethylation, AlphaScreen, 2 h. Potency, µM (doses to about 102 µM), for inactives: top-dose activity, negative = inhibition, actives largely listed as inhibitors. hit rate 8.8% among 350,000; further: potency means the concentration at half of the fitted maximal effect; on the % scale 0 is the no-effect control and ±100 the full control effect; nearly all actives have a fitted effect of over 75% in size
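Quantitative HTS format: methyltransferase activity on a biotin-tagged H3K9 peptide is measured by AlphaScreen, using a rabbit anti-monomethyl-H3K9 antibody with streptavidin donor and anti-IgG acceptor beads. Final levels are 20 nM enzyme, 500 nM peptide, 20 uM SAM; 2 h RT.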
The depositor's hits bear a star; ? = inconclusive; . = no result shown; ! = not active in a repeat; [ ] = dose if it differs, or a comment. Unless noted, the call rests on the fitted dose curve; in most records, active means well fitted inhibition curve with a large enough effect; inconclusive means small, poorly fitted or top-dose-only effect; inactive means no such curve, though single readings can be large or run the other way.

SMILES	JMJD2A Tudor	Six1-Eya2 inh	CtBP-E1A inh	BAZ2B block	HP1b chromo inh	G9a block
COc1ccc(C(=S)N2CCOCC2)cc1OS(=O)(=O)c1ccc(Br)cc1	-27.4%	-14.0	-3.5	-38.9%	-11.3%	44.7µM*
Cc1ccc(S(=O)(=O)Nc2nsc(N)n2)cc1	1.8%	0.7	-5.4	-5.6%	5.1%	31.6µM*
COc1ccc(N2C(=O)[C@@H]3[C@H](C2=O)[C@H](C(C)=O)N2c4ccccc4C=C[C@@H]32)cc1	-6.9%	3.2	0.0	?	-3.8%	8.91µM*
CN(Cc1cnc2nc(N)nc(N)c2n1)c1ccc(C(=O)N[C@@H](CCC(=O)O)C(=O)O)cc1	-6.5%	?	-26.9	.	29.7%	7.52µM*!
Cc1cccc(NC(c2ccccc2C)c2ccc3ccc(C)nc3c2O)n1 (stereo not given)	?	.	.	22.4µM*	-12.6%	?
CC1(C)Cc2c(c(-c3ccco3)nc3sc4c(NCC5CCCO5)ncnc4c23)CO1 (stereo not given)	?	1.2	9.5	5.3%	4.4%	-19.1%[59 µM]
COC(=O)C(CCSC)NS(=O)(=O)c1ccccc1Br (stereo not given)	-8.3%	.	.	.	30.3%	.
Cc1ccc(Cl)cc1N1CCN(C(=O)c2cn(C)c3ccc(S(=O)(=O)N4CCCCC4)cc3c2=O)CC1	-23.7%	.	.	.	-0.6%	2.4%[59 µM]
Cc1ccc2ccc(C(Nc3ccccn3)c3ccccc3)c(O)c2n1 (stereo not given)	?	-2.3	-5.2	?	4.3%	14.1µM*
Cc1ccc(/C=N/n2c(C3CCCCC3)n[nH]c2=S)o1	10µM*	2.0	9.9	-37.5%	?	2µM*
COc1ccc(CC(=O)Nc2ccc3nc(N4CCCCC4)cc(C)c3c2)cc1	-14.0%	.	.	1.3%	45.5%	4.0%[59 µM]
O=C1C2Sc3[nH]c(=O)sc3C(c3ccccc3)C2C(=O)N1c1ccc(Cl)cc1 (stereo not given)	?	9.6	0.0	?	-3.8%	35.8%[0.501 µM]
O=C1C(Cl)=C(NS(=O)(=O)c2ccc([N+](=O)[O-])cc2)C(=O)c2ccccc21	?	-6.7	-3.3	44.7µM*	?	-154.1%[59 µM]
O=C1CCC/C(=N\NC(=O)c2ccc(NS(=O)(=O)c3ccc(Br)cc3)cc2)C1	-3.4%	2.9	5.6	-5.9%	37.3%	79.4µM*
O=C(CSc1nnc2scc(-c3ccccc3)n12)N1CCN(Cc2ccccc2)CC1	-17.4%	3.7	-8.7	3.0%	12.6%	?
COc1ccc(CN2CCN(C(=O)c3ccco3)CC2)cc1OCc1ccccc1	?	2.8	-6.7	56.2µM*	?	11.2µM*
O=C(NNC(=S)Nc1ccc(Cl)cc1)c1cccs1	-27.4%	0.0	.	-3.8%	16.5%	25.1µM*
O=C(CSc1n[nH]c(-c2ccncc2)n1)Nc1ccccc1Cl	-7.5%	-1.9	3.4	7.0%	8.1%	50.1µM*
O=C(c1ncn(Cc2ccccc2)c1C(=O)N1CCN(c2ccccc2)CC1)N1CCN(c2ccccc2)CC1	?	-10.2	-6.8	.	-5.4%	.
Cc1ccc(S(=O)(=O)c2nc(-c3cccc(Br)c3)oc2N2CCCCCC2)cc1	-27.8%	.	.	?	-16.8%	?
CCCCCCNC(=O)c1cc(-c2ccco2)nc2ccccc12	20µM*	-26.1	6.7	35.5µM*	22.4µM*	8.91µM*
Cc1cccc(C)c1NC(=O)C1c2cccc[n+]2CC(=O)N1Cc1ccc2c(c1)OCO2 (stereo not given)	-16.1%	0.0	-9.4	-4.1%	28.7%	8.91µM*
Cc1cc(C)c(S(=O)(=O)NCCc2sc(-c3cccnc3)nc2C)c(C)c1	-17.1%	.	.	-8.2%	8.6%[57 µM]	-12.0%[59 µM]
N#CCc1ccc(C(=O)c2ccccc2F)s1	-11.9%	-9.9	-6.0	50.1µM*	15.4%	?
O=C(C=NNc1ccccc1)c1ccccc1	?	-23.6	-22.9	.	-22.0%	.
SMILES	JMJD2A Tudor	Six1-Eya2 inh	CtBP-E1A inh	BAZ2B block	HP1b chromo inh	G9a block
O=C(C1=C(O)C(=O)N(CCc2ccccc2)C1c1cccs1)c1ccco1 (stereo not given)	-18.6%	-2.2	-0.4	?	5.9%	50.1µM*
CSc1nc(N2CCN(CCO)CC2)c2sc3nc(-c4ccco4)c4c(c3c2n1)CCC4	.	.	.	.	.	-13.9%[59 µM]
COc1ccc(NC(=O)c2nc(-c3ccc(C)cc3)n3c2CCCCC3)c(OC)c1	-10.5%	.	.	0.2%	23.8%	4.7%[59 µM]
CCOc1ccc(-c2nnc(NC(=O)Cc3ccc(OC)cc3)o2)cc1	-10.9%	?	0.0	-8.7%	11.8%	18.7%
COC(=O)CC1Oc2ccc(C)cc2NC1=O (stereo not given)	-13.4%	5.3	7.7	9.5%	38.0%	3.7%
N#Cc1cccc(NC(=O)N2CCCC3(CCN(C(=O)c4ccco4)CC3)C2)c1	.	.	.	.	.	-9.5%[12.7 µM]
Cc1ccc(CN2CCN(/N=C/c3cc([N+](=O)[O-])ccc3Cl)CC2)cc1	35.5µM*	?	?	31.6µM*	?	?
COc1ccc(N2CCN(C(=O)CCS(=O)(=O)c3ccc(C)cc3)CC2)cc1	-27.9%	-6.3	-3.2	?	-12.4%	50.1µM*
O=C(O)/C=C/C(=O)Nc1ccc2nccnc2c1	-12.0%[57.1 µM]	6.1	11.1	-13.7%	35.1%	50.1µM*
CN(Cc1cnc2nc(N)nc(N)c2n1)c1ccc(C(=O)N[C@H](CCC(=O)O)C(=O)O)cc1	.	.	.	.	.	-7.3%[21.5 µM]
CN(C)CCCO[C@H]1[C@@H]2OC(C)(C)O[C@@H]2O[C@@H]1[C@H](O)CO	.	.	.	.	.	19.7%[21.5 µM]
COc1cccc(NC(=O)CSc2nccn2Cc2ccc3c(c2)OCO3)c1	?	.	.	?	1.1%[57 µM]	-8.5%[59 µM]
NS(=O)(=O)c1ccc(NC(=S)NCc2ccc(F)cc2)cc1	-13.5%	-4.3	7.0	-37.3%	-16.8%	?
Nc1ccc(CN2CCCCCC2)cc1	-28.2%	-1.3	-4.9	19.0%	17.1%	9.6%[59 µM]
CN1CCN(CC(=O)N2c3ccccc3Sc3ccccc32)CC1	-1.3%	-1.8	.	-1.6%	48.2%	-36.8%
O=C(CN1C(=O)/C(=C/c2ccco2)SC1=S)Nc1ccc(O)c(C(=O)O)c1	?	-4.4	.	44.7µM*	41.5%	25.1µM*
O=C(N/N=C/C=C\c1ccccc1[N+](=O)[O-])c1cccs1	-24.1%	0.2	-9.0	-5.9%	44.1%	16.6%[59 µM]
CCOc1cc(/C=C2\C(=N)N3N=C(C)SC3=NC2=O)ccc1OCCOc1cccc(OC)c1	3.0%	-0.4	1.7	-27.1%	39.6%	11.2%
S=c1[nH]nc(-c2ccc(Cl)cc2Cl)n1-c1ccccc1	-12.9%	6.0	.	-27.8%	27.6%	6.31µM*
COc1ccc(OC)c(NC(=O)c2c(NCc3cccs3)sc3c2CCCCC3)c1	?	.	.	22.4µM*	-1.2%	11.2µM*
COc1ccc2oc(C(=O)Nc3ccccc3N3CCOCC3)c(C)c2c1	-12.8%	-4.1	-10.2	7.9%	9.7%	44.7µM*
